Source: PMC5540273 (PLoS ONE, 2017)

What follows are compounds tested on BMPR1B. Details: concentration: 1 μM, replicates: in singlicate; n = 1.
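Note: KINOMEscan kinase panel screen.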

Compound	%Inh
Cc1ccc(NC(=O)c2cccc(C#N)c2)cc1-c1ccc(C(=O)Nc2ccncc2)cc1 [GSK1398463]	0%
CS(=O)(=O)CCNCc1ccc(-c2ccc3ncnc(Nc4ccc(OCc5ccccc5)c(Cl)c4)c3c2)o1.Cl [GW574783]	0%
Fc1ccc(-c2ncn(CCCNCc3ccccc3)c2-c2ccncc2)cc1	24%
CCc1nc(-c2cccc(C)c2)c(-c2ccnc(NC(=O)c3ccccc3)c2)s1	9%
c1ccc(-c2ccc3c(-c4ccnc(Nc5ccc6c(c5)OCCO6)n4)cnn3n2)cc1 [GW818941]	0%
CSc1ccc(NC2=C(c3ccccc3Cl)C(=O)NC2=O)cc1 [SB-342411]	0%
FC(F)(F)c1ccc(-c2cc(-c3c[nH]nc3-c3ccccn3)ccn2)cc1 [GW599550]	0%
COc1ccc(NC(=O)Nc2ccc(C)c(-c3ccc(C(=O)Nc4ccncc4)cc3)c2)cc1 [GSK1398475]	0%
Fc1ccc(Nc2nccc(-c3c(-c4ccc(Cl)cc4)nn4ncccc34)n2)cc1F [GW829058]	18%
Cn1cc(-c2ccc3c(c2)CCN3C(=O)Cc2cccc(C(F)(F)F)c2)c2c(N)ncnc21 [GSK2606414]	0%
O=C(CCO)NCCn1ccc2ncnc(Nc3ccc(Oc4cccc(C(F)(F)F)c4)c(Cl)c3)c21	0%
CNc1nccc(-c2c(-c3ccc(F)cc3)ncn2CCCN2CCOCC2)n1 [SB-222516]	0%
COC(=O)c1cccc(NC(=O)NCCNc2ccnc(Nc3ccc(F)cc3)n2)c1 [GSK1379883]	0%
